Data as given in PubChem BioAssay AID602393 (Broad Institute, 2012).
In all, about 350,000 compounds went through this assay and about 7,000 (2%) were called active. No stated cut-off is given here; in the data, active means activation above about 40%; inconclusive means no clear call, values can overlap the other calls; inactive means below that. Many of the other results were omitted from the sample, so actives are more common in it than they were.

Experiment: raisers of Bmi1 knock-in reporter signal – mouse ES cells, Bmi1 luciferase knock-in, single point, esBAF inhibitor project, primary screen (AID 602393);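 further: 0% = median of the plate's neutral control wells and 100% = double that signal; a rise in the Bmi1 reporter signal indicates esBAF inhibition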
Settings: 24 h, at 12.5 µM, stronger effect = higher value, 100% = twice the neutral-well signal

Reporter increase, inactive:
COc1cccc(C(=O)NNC(=O)/C=C/c2ccccc2)c1 -6.98%, COc1ccc(/C=N/Nc2nc(-c3ccc(C)cc3)c(C#N)c(=O)[nH]2)cc1 -5.86%, CC(C)Cc1nnc(NC(=O)CCNC(=O)c2ccccc2Cl)s1 -1.82%, CC(=O)c1cccc(NC(=S)N2CCCC2)c1 3.72%, O=C(Nc1ccon1)c1nc[nH]c1C(=O)NCc1ccccc1 -6.72%, CN(C)CC(=O)Nc1ccc2c(c1)[C@@H]1C[C@H](CC(=O)NCc3ccc(-c4ccccc4)cc3)O[C@@H](CO)[C@@H]1O2 16%, O=C(NNC(=O)c1ccc2ccccc2c1)c1ccc(Cl)cc1 -2.35%, CO[C@@H]1CN(C)C(=O)c2cc(NC(=O)Nc3ccc(F)cc3)ccc2OC[C@@H](C)NC[C@@H]1C -1.25%, CCCNC(=O)N(C)C[C@H]1Oc2cc(-c3ccncc3)ccc2S(=O)(=O)N([C@H](C)CO)C[C@@H]1C 6.74%, COC(=O)C1CCN(C(=O)c2cc(=O)[nH]c3ccccc23)CC1 -0.707%, CC(=O)N(C)C[C@@H]1Oc2ncc(-c3ccccc3F)cc2C(=O)N([C@H](C)CO)C[C@@H]1C -1.47%, COc1cccc(CNc2nc3nc4c(c(=O)n3[nH]2)CCC4)c1 -1.38%, CC(OC(=O)c1cc2ccccc2[nH]1)C(=O)N(C)c1ccccc1 (stereo not given) 7.66%, O=C1C=C(c2ccc(Cl)cc2)C(=O)N1Nc1ccccc1 -0.361%, O=C(CCCOc1ccccc1)NNC(=O)c1ccc(Cl)cc1 -5.87%, Cc1ccc(C)c(N2CCN(C(=O)CCc3nc4ccccc4[nH]3)CC2)c1 10.7%, COc1ccc(NC(=O)N(C)C[C@H]2Oc3ccc(NC(=O)Cc4cn(C)c5ccccc45)cc3CC(=O)N([C@@H](C)CO)C[C@H]2C)cc1 -1.83%, COCC(=O)Nc1ccc2c(c1)C(=O)N(C)C[C@H](OC)[C@@H](C)CN(C(=O)Cc1cccnc1)[C@@H](C)CO2 -0.572%, C/C(=N\Nc1nc2ccccc2[nH]1)c1cccs1 67.6%, C[C@@H](NC(=O)[C@@H]1[C@@H](CO)[C@@H]2Cn3c(ccc(C4=CCCCC4)c3=O)[C@@H]2N1C)c1ccccc1 1.48%, COC(=O)COc1cccc2c(=O)n(CC(=O)NCCc3ccc(OC)c(OC)c3)ccc12 8.15%, CN(c1ccc(O)cc1)c1nc(-c2cccnc2)cs1 33.5%, C[C@@H]1CCCCO[C@@H](CN(C)S(=O)(=O)c2ccccc2)[C@H](C)CN([C@H](C)CO)C(=O)c2cc(NC(=O)CCC(F)(F)F)ccc2O1 3.27%, C[C@@H]1CN([C@@H](C)CO)C(=O)Cc2cc(NC(=O)Nc3cccc4ccccc34)ccc2O[C@@H]1CN(C)CC1CCCCC1 -7.15%, Cc1ccc(NC(=O)NC2CCCCC2)cc1S(=O)(=O)N1CCOCC1 -1.63%, C[C@H](CO)N1C[C@H](C)[C@H](CN(C)C(=O)Nc2ccc(C(F)(F)F)cc2)Oc2ccc(NC(=O)C3CC3)cc2C1=O -3.98%, COc1cccc(/C=N\Nc2nncc(-c3ccccc3)n2)c1 4.67%, CO[C@H]1CN(C)C(=O)c2cc(NS(C)(=O)=O)ccc2OC[C@@H](C)N(C(=O)NC(C)C)C[C@@H]1C -1.56%, FC(F)(F)Oc1ccc(NC(=S)NCc2ccccc2)cc1 -1.5%, CCOc1ccc(OCc2ccc(C(=O)Nc3cccc(C)n3)o2)cc1 37.5%, COc1ccc(Nc2cc(Sc3ccc(OC)cc3)ncn2)cc1 13.3%, CN(C)c1ccc(CNC23CN4CN(CN(C4)C2)C3)cc1 2.1%, Cc1cc(C(=O)Nc2cccc3c2O[C@@H](CN(C)S(=O)(=O)c2ccc(F)cc2)[C@@H](C)CN([C@H](C)CO)C3=O)n(C)n1 5.98%

Reporter increase, active:
O=C(NCCNc1ccccc1[N+](=O)[O-])c1ccccc1F 62.1%, CCCCSc1nc2ccccc2[nH]1 56.3%, O=C(Nc1ccc(F)cc1)C(=O)c1cn(CC(=O)N2CCOCC2)c2ccccc12 41%, COCCCNC(=O)c1ccc(-c2c(C)noc2C)c2ccoc12 78.5%, Cc1ccccc1Nc1nc(-c2cccnc2)cs1 71.3%, COc1ccccc1-c1cnn2c(N3CCOCC3)cc(C)nc12 57.3%, CSc1ccccc1NC(=O)c1cc(C2CC2)on1 53.9%
